Results from PubChem BioAssay AID488890 (Southern Research Specialized Biocontainment Screening …, 2010).
Hit rate of the full screen: of about 320,000 compounds, about 1,300 (0.41%) were called active. Roughly 3% stayed inconclusive and do not appear here. The rule behind the calls is not given here. These entries were drawn from the full list. Potency and affinity values are given separately. Peptide text beside a SMILES is read from it. * marks the point of attachment. Boc = CC(C)(C)OC(=O)*; OtBu = CC(C)(C)O*

Assay: growth inhibition of non-replicating M. tuberculosis (AID 488890);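 note: plate controls were DMSO cells for no effect and high antibiotic wells for full effect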
Conditions: Mycobacterium tuberculosis non-replicating, at 25 µM, stronger effect = higher value

| SMILES | inhibition [%] |
| --- | --- |
| COc1ncccc1-c1nnn(-c2ccccc2Br)n1 | 3.8 |
| C#CCOc1ccc2c(c1)c(C(C)=O)c(C)n2Cc1ccccc1 | -5.53 |
| CCOC(=O)COc1ccc2c(c1)c(C(C)=O)c(C)n2-c1ccccc1 | 19.1 |
| O=C(COc1ccc(F)cc1Br)NCc1ccccn1 | 28.1 |
| COc1ccc(S(=O)(=O)NCc2ccncc2)cc1NC(=O)c1ccc(Cl)cc1 | 5.22 |
| Cc1oc2c(c(=O)c1C)C(=O)CC(c1ccccc1)C2 (configuration not stated) | -6.93 |
| Cc1c(C(=O)O)[nH]c2c1C(=O)CC(c1ccccc1)C2 (configuration not stated) | 4.15 |
| Cc1cc(Cl)ccc1N1C(=O)CC(NNC(=O)c2cccnc2)C1=O (configuration not stated) | 5.86 |
| CCS(=O)(=O)N1CCC(NC(=O)C2CCCCC2)CC1 | -9.82 |
| CCOC(=O)c1csc(NC(C)=O)n1 | -1.23 |
| CC(=O)c1csc(COc2ccccc2)n1 | -0.92 |
| CCOC(=O)c1csc(N)n1 | -4.96 |
| Cc1onc(-c2ccccc2)c1-c1csc(COc2ccccc2)n1 | 33.1 |
| CCOC(=O)c1csc(-c2ccc(OC)c(OC)c2)n1 | 32.3 |
| CC(C)NC(=O)NNC(=O)c1cc(COc2cc(Cl)cc(Cl)c2)on1 | 31.8 |
| CCC(=O)NNC(=O)c1cc(COc2cc(Cl)cc(Cl)c2)on1 | 40 |
| CCOC(=O)c1csc(NC(=O)COc2ccc(Cl)cc2Cl)n1 | 80.3 |
| COc1ccc(OC)c(Nc2nc(N)nc(CSc3nnc(N)s3)n2)c1 | -6.45 |
| N#CC1(NC(=O)CSc2nnc(-c3ccccc3F)n2N)CCCCC1 | -6.24 |
| O=C(CCN1C(=O)C2CC=CCC2C1=O)NC1CCCCC1 (configuration not stated) | -1.44 |
| COc1ccc(-c2cn(-c3ccc(Cl)cc3)c3[n+]2CCCCC3)cc1 | 10.6 |
| O=C(c1ccc(N2CC3CC(C2)c2cccc(=O)n2C3)c([N+](=O)[O-])c1)N1CCCC1 (configuration not stated) | -6.65 |
| O=C(C1=NN[C@@H]2C(=O)N(Cc3ccccc3)C(=O)[C@H]12)c1ccc(F)cc1 | 5.43 |
| N#CCP(=S)(c1ccccc1)c1ccccc1 | 24.1 |

| SMILES | inhibition [%] |
| --- | --- |
| CCCNC(=O)C(Cc1ccccc1)NC(=O)c1ccc(-c2ccccc2)cc1 (configuration not stated) | 4 |
| COc1ccc(CN(CC2CCC(C(=O)O)CC2)C(=S)Nc2cc(Cl)ccc2OC)cc1 (configuration not stated) | 2.05 |
| CC(NC(=O)C(CC(=O)OC(C)(C)C)NC(=O)OC(C)(C)C)C(N)=O (configuration not stated) (Boc-Asp(OtBu)-Ala-NH2; configuration not given here) | -0.24 |
| Cc1onc(C(=O)NN)c1-c1csc(COc2ccc(Cl)cc2)n1 | 13.2 |
| Cc1onc(-c2ccc(Cl)cc2Cl)c1-c1csc(COc2ccccc2)n1 | -7.56 |
| Nc1nonc1-c1noc(COc2ccccc2Cl)n1 | 5.72 |
| CCOC(=O)c1ccccc1-c1csc(N)n1 | 6.53 |
| CC(=O)c1csc(COc2ccc(Cl)cc2)n1 | 38.9 |
| CCOC(=O)c1csc(NC(=O)c2ccc(OCC)cc2)n1 | 19.8 |
| CCn1cc(C(=O)NCC2CCCO2)c(=O)c2cc(S(=O)(=O)N3CCCCCC3)ccc21 (configuration not stated) | 4.04 |
| COc1ccccc1C(=O)Nc1c2c(nn1-c1cccc(C)c1C)CS(=O)(=O)C2 | 2.28 |
| CC(C)c1ccc(NC2CCCN(C(=O)c3ccc(Cn4cnnn4)cc3)C2)cc1 (configuration not stated) | 10.9 |
| CS(=O)(=O)N1CCCC(C(=O)Nc2ccc(F)c(F)c2)C1 (configuration not stated) | -12.2 |
| Nn1c(SCC(=O)Nc2ccc3c(c2)OCCO3)nncc1=O | -11.2 |
| NC(=O)c1ccccc1N/C=C/C(=O)c1ccco1 | -0.65 |
| Cc1ccc(N/C=C/C(=O)c2ccco2)c(O)c1 | 12.5 |
| CCOc1ccccc1N/C=C/C(=O)C(C)(C)C | 0.25 |
| Cc1ccc(N/C=C/C(=O)C(C)(C)C)c(O)c1 | 6.34 |
| C=C(C)COc1ccc(-c2[nH]ncc2Oc2ccc(OC)cc2)c(O)c1 | -5.21 |
| COc1ccc(C(c2c(N)[nH]c(=S)[nH]c2=O)c2c(N)[nH]c(=S)[nH]c2=O)cc1 | -18.4 |
| COc1ccc(-c2csc(-c3ccc(O)cc3)n2)cc1 | 40 |
| COc1ccc(-c2nc(CCl)cs2)cc1 | 7.52 |
| O=C(CSc1c2c(nc3cc(Cl)ccc13)CCCC2)NCCCN1CCOCC1 | 50 |
| Cc1[nH]c(=S)c(C#N)c2c1CCCC2 | 16.1 |

| SMILES | inhibition [%] |
| --- | --- |
| COc1ccc(CNc2nc3nc(C)c(Cl)c(=O)n3[nH]2)cc1 | 28.1 |
| CC(OC(=O)c1cc(S(=O)(=O)N2CCOCC2)ccc1Br)C(=O)N1CCOCC1 (configuration not stated) | 6.34 |
| CCC1Oc2ccccc2N(CC(=O)NCCCN2CCCCC2CC)C1=O (configuration not stated) | 1.4 |
| CCOC(=O)c1ccc(NC2c3ccccc3C(=O)N2c2ccccn2)cc1 (configuration not stated) | -6.64 |
| NS(=O)(=O)c1ccc(NC2=CC(=O)C(=O)c3ccccc32)cc1 | 36.2 |
| O=C1C=C(Nc2ccccc2)C(=O)c2ccccc21 | 56.9 |
| CC(=O)Nc1ccc(NC2=CC(=O)c3ccccc3C2=O)cc1 | -2.89 |
| CCOC(=O)c1ccc(NC(=O)C(C)N2C(=O)c3ccccc3C2=O)cc1 (configuration not stated) | -8.22 |
| CCOC(=O)c1ccccc1NC1OC(=O)c2ccccc21 (configuration not stated) | -8.12 |
| CCOC(=O)c1c(C)[nH]c(C(=O)COC(=O)Cn2cc(C(F)(F)F)ccc2=O)c1C | 2.63 |
| CCCc1nnc(NC(=O)CCC(=O)Nc2ccc(F)cc2)s1 | -5.14 |
| CCN(C(=O)c1ccc(Cl)c(S(=O)(=O)Nc2c(C)n(C)n(-c3ccccc3)c2=O)c1)c1ccccc1 | 5.47 |
| CCN(CC)C(=O)Cn1cc(C(=O)C(=O)N2CCCc3ccccc32)c2ccccc21 | 16.8 |
| Cc1cc(/C=C2\NC(=O)NC2=O)c(C)n1-c1cccnc1 | -6.79 |
| S=C(Nc1ccccc1)N1CCC(Cc2ccccc2)CC1 | 5.68 |
| COc1ccc(O)c(/C=N/NC(=O)c2cccc(N3CCCC3=O)c2)c1 | 5.55 |
| O=C(N/N=C/c1cc(Br)ccc1O)c1cccc(N2CCCC2=O)c1 | 54.7 |
| CCC1(CC)C(=O)N(C)C(=O)NC1=NC | -9.72 |
| O=[N+]([O-])c1ccc(O)c(/C=N\N=C2c3ccccc3-c3ccccc32)c1 | 72.8 |
| O=[N+]([O-])c1cccc(C=Nc2cccc3ccccc23)c1O | 55.1 |
| O=[N+]([O-])c1cccc(/C=N\N=C2c3ccccc3-c3ccccc32)c1O | 22 |
| O=C(N/N=C\c1cc2c(cc1[N+](=O)[O-])OCO2)c1cccs1 | 16.5 |
| O=C(N/N=C/c1ccccc1[N+](=O)[O-])c1cccs1 | 55.4 |
| CN(C)/N=C/c1cc([N+](=O)[O-])ccc1O | -5.98 |
